Only a selection was taken, and hits are over-represented in it overall.
Cruzain inh noDet: qHTS Assay for Promiscuous and Specific Inhibitors of Cruzain (without detergent). Cruzipain (Trypanosoma cruzi), P25779. purified cruzain, Z-FR-AMC fluorescence, no detergent. Potency, µM, for the others: max response, negative = inhibition, usual class: inhibitors. 200,000 tested, 2.3% active; active = well fitted curve in the direction sought with a large enough effect; inconclusive = small, poorly fitted or top-dose-only effect, or another doubt; inactive = no such curve, though single readings can be large; an effect the other way counts as inactive or inconclusive;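 also: potency is read from the fitted curve at half-maximal effect; plate controls were enzyme without inhibitor for no effect and buffer without enzyme for full effect; nearly all actives have a fitted effect of over 40% in size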
Target sequence (P25779 123-467 limits assumed): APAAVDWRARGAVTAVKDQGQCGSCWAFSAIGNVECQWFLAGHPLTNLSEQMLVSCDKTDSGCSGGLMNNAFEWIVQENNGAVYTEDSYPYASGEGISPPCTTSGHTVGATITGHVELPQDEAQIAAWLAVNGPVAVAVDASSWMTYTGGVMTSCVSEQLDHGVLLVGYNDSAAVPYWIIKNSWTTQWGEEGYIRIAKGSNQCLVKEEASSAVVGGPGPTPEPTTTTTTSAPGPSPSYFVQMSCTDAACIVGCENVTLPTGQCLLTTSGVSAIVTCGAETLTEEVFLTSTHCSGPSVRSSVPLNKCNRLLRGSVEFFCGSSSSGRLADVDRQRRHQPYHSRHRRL
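Purified cruzain at 1.5 nM, pre-incubated 15 min with compound at room temperature in 100 mM sodium acetate pH 5.5, 5 mM DTT, 0.00005% Triton X-100. Reaction started with 2 uM Z-FR-AMC; AMC fluorescence increase over 60 s gives rate.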
NS1 inh: qHTS Assay for Inhibitors of Influenza NS1 Protein Function; Potency, µM (top dose mostly 46.1 µM), inactives show top-dose activity, positive = more growth; 270,000 tested, 0.4% active; also: potency is read from the fitted curve at half-maximal effect; actives are rising curves; nearly all actives have a fitted effect of over 50% in size
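Compounds were scored for reversing the slow growth caused by influenza A NS1 in S. cerevisiae, measured by optical density at 600 nm. Assay medium contained 2% galactose at pH 6.0; NS1-free yeast of the same strain were the positive control.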
Cruzain Triton: qHTS Assay for Promiscuous and Specific Inhibitors of Cruzain (with detergent); Cruzipain (Trypanosoma cruzi), P25779; purified cruzain, Z-FR-AMC fluorescence, 0.01% Triton; Potency, µM, for inactives: max response, negative = inhibition, most hits filed as inhibitors; 200,000 tested, 0.43% active; AID 1478, 2009; active = well fitted curve in the direction sought with a large enough effect; inconclusive = small, poorly fitted or top-dose-only effect, or another doubt; inactive = no such curve, though single readings can be large; an effect the other way counts as inactive or inconclusive;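 also: potency is read from the fitted curve at half-maximal effect; plate controls were neutral wells for no effect and buffer without enzyme for full effect; nearly all actives have a fitted effect of over 40% in size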
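Purified cruzain (1.5 nM final) was preincubated with compounds for 15 min at room temperature in 100 mM sodium acetate pH 5.5, 5 mM DTT, 0.01% Triton X-100. Reaction started with 2 uM Z-FR-AMC; AMC fluorescence change over 60 s gave activity.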
NS1 inh valid: Assay for Inhibitors of Influenza NS1 Protein Function: Hit Validation | shares compounds with NS1 inh | influenza NS1 function cell assay, 15-point titration | activity change, negative = inhibition, % at 32.9 µM | 1,400 tested, under 10 active; also: 0% is about no effect
The depositor's hits bear a star; ? = inconclusive; / = not tested or not shown. Unless noted, calls follow the shape of the full dose curve.

SMILES	Cruzain inh noDet	NS1 inh	Cruzain Triton	NS1 inh valid
O=C(NCc1ccccc1F)C1CCCN(S(=O)(=O)c2ccc(-n3cnnn3)cc2)C1 (stereo not given)	/	7%	/	/
CCOc1ccccc1CN1CCc2nc(N3CCN(c4ccccc4F)CC3)ncc2C1	8%	/	0%	/
COc1cccc(/C=N/NC(=S)NCCc2ccccc2)c1OC	/	-5%	/	/
O=S(=O)(Nc1cccc(-c2cn3cccnc3n2)c1)c1ccc(-c2ccccc2)cc1	?	11µM*	-10%	24
O=C(Nc1nnc(S(=O)(=O)N2CCN(c3ccc(F)cc3)CC2)s1)c1ccccc1	/	2.2µM*	/	-21
CNC(=S)N1N=C(c2ccc(Br)cc2)CC1c1ccc(OC)cc1 (stereo not given)	?	22µM*	-5%	-32
CN1C(=O)C2(c3ccccc31)N(c1ccccc1)C(=O)CS2(=O)=O (stereo not given)	?	/	0%	/
C=CCN1C(=O)CS/C1=C(\C#N)S(=O)(=O)c1ccc(C)cc1	-18%	1.6µM*	0%	34
CCC1Oc2ccccc2N(CC(=O)NCc2ccco2)C1=O (stereo not given)	/	-5%	/	/
O=C(Nc1ccccc1N1CCN(c2ccc(F)cc2)CC1)c1ccccc1	?	?	1%	-27
CCOC(=O)C1(Cc2cccc(OC)c2)CCCN(C(=O)CCN2CCCO2)C1 (stereo not given)	/	?	/	-15
Fc1ccc(-c2csc(N3CCC(c4ccccc4)C3)n2)cc1 (stereo not given)	-7%	?	4%	-25
CC(C)Cn1c(N)c(C(=O)COC(=O)c2ccc3ccccc3n2)c(=O)n(C)c1=O	?	10µM*	-4%	-6
C=C(C)C(=O)N1CC2(CC(c3cccc(NC(=O)CC(c4ccccc4)c4ccccc4)c3)=NO2)C[C@H]1C(N)=O (stereo not given in full)	/	-4%	/	/
COc1cc(C(C(=O)NC2CCCCC2)N(C(=O)Cc2c[nH]c3ccccc23)c2ccc(C)cc2)cc(OC)c1OC (stereo not given)	?	11µM*	-8%	14
Cc1ccc(C)c(Cn2c(=O)n(CCCCC(=O)NCc3ccccc3Cl)c(=O)c3ccccc32)c1	-1%	/	-4%	/
CSc1ccc(/C=C/c2nc3ccccc3n2S(=O)(=O)c2cccc(Cl)c2)cc1	-1%	/	-11%	/
CC(C)(C)N1C(=O)c2ccc(C(=O)Nc3ccc(-c4nc5ccccc5[nH]4)cc3)cc2C1=O	8%	?	-3%	1
Cc1ccc(N2C(=O)CC(=O)NC2=O)cc1Cl	/	10µM*	/	20
Cc1cc2n(c1)CCn1c(C)ccc1-2	?	13µM*	-5%	-12
COc1ccc(/C=N/NS(=O)(=O)c2ccc(C)cc2)cc1OC(=O)c1ccccc1	?	7%	-4%	/
CN(c1ccccc1)S(=O)(=O)c1ccc2[nH]c(=O)oc2c1	/	?	/	9
COc1cc(C(=O)OCC(=O)Nc2cc(-c3cc(C)c(C)cc3C)nn2-c2ccccc2)cc(OC)c1OC	9%	4%	-6%	/
Cc1ccccc1Nc1nnc(C)c(=O)n1N	-2%	1.8µM*	3%	2
C=CCN1C(=O)CSC1=Nc1ccc(C(=O)O)cc1	/	-11%	/	/
SMILES	Cruzain inh noDet	NS1 inh	Cruzain Triton	NS1 inh valid
CCOc1ccc(NC(=O)Cc2coc3ccc(C)cc23)cc1	14%	/	0%	/
COC(=O)[C@@]1(Cc2ccc(F)cc2)[C@H]2c3cc(C(=O)N4CCCC4)n(Cc4ccc(C(F)(F)F)nc4)c3C[C@H]2CN1C(=O)c1ccccc1	?	11µM*	-4%	3
CCn1c2c(c(=O)n3ncc(C(=O)Nc4ccc(C(=O)OC)cc4)c13)CN(Cc1ccc(OC)cc1)CC2	?	/	-8%	/
O=C(Nc1ccccc1NC(=O)c1ccco1)c1ccco1	6%	?	0%	/
N#Cc1cccc(-c2nc(NCCN3CCOCC3)c3ccccc3n2)c1	7%	/	4%	/
COc1cc(OC)c2c(c1)OC(=O)CC2c1ccccc1OC (stereo not given)	-14%	/	0%	/
O=C(COc1ccccc1)Nc1ccccc1N1CCN(c2ccc(F)cc2)CC1	-2%	-4%	-2%	/
CN1CCN(c2ncc3nc(-c4cn(C)c5ccccc45)c(=O)n(CCC#N)c3n2)CC1	3%	/	-1%	/
O=C(/C=C1\NC2(CCCC2)Cc2ccccc21)C(=O)N/N=C/c1ccc(O)c(O)c1	10%	18µM*	-9%	-17
c1ccc(CCNC2=NCCCS2)cc1	-2%	?	2%	-9
COc1ccc(NC(=O)C(NC(=O)/C=C\c2ccc3c(c2)OCO3)c2ccc(OC)cc2)cc1 (stereo not given)	?	/	-4%	/
CCCCNC(=O)CCn1c(=O)c2ccccc2n(Cc2ccccc2C#N)c1=O	-1%	/	-3%	/

Assay outcomes deposited in PubChem BioAssay by National Center for Advancing Translational Sciences (NCATS).
